Test results from PubChem BioAssay (Tox21).
Where “and” joins values, the source holds several entries; their conditions need not be identical. Identical values can stand only once. Inconclusive results are not listed. A call without a number means that no potency is given here. More than one record can exist for a structure, and the calls need not agree. Calls of active or inactive are those of the source. The call rests on the fitted dose curve; in most records, active means well fitted curve in the direction sought with a large enough effect in the repeat runs; inconclusive means weak or mixed curves; inactive means no such curve, though single readings can be large; an effect the other way counts as inactive or inconclusive.

What was measured:
[1] = target: Cytochrome P450 2D6 (Homo sapiens) (UniProt P10635); assay: Cytochrome P450 Family 2 Subfamily D Member 6 (CYP2D6) small molecule antagonists: luciferase reporter qHTS assay (AID 1671196); details: P450-Glo CYP2D6 enzyme assay, luciferin luminescence, 1 h; series mostly up to 115 µM; further: nearly all actives have a fitted effect of over 50% in size; further: potency means the concentration at half of the fitted maximal effect
Sequence of Cytochrome P450 2D6 (Homo sapiens) (P10635 whole entry, looked up): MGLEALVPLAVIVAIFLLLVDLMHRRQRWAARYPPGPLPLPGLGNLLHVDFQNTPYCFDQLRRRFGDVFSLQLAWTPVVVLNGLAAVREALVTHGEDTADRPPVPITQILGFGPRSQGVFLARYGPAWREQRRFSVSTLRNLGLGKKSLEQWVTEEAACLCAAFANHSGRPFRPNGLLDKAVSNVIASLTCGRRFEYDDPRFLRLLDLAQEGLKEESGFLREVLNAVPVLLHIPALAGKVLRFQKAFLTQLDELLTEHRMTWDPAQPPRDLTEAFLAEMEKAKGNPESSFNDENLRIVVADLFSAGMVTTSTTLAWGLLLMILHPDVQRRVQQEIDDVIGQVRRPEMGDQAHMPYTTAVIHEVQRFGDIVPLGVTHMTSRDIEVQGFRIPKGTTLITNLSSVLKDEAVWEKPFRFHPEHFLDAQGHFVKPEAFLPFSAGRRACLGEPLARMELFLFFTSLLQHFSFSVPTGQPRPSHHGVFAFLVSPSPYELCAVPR
Procedure, shortened: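 Cell-free P450-Glo system: CYP2D6 with proluciferin substrate was pre-incubated with compound for 10 min, then reacted with NADPH regeneration for 1 h at room temperature. Luciferin product was detected after 20 min, and data were reported as relative luminescence units.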

[2] = target: Cytochrome P450 2C19 (Homo sapiens) (UniProt P33261); assay: Cytochrome P450 Family 2 Subfamily C Member 19 (CYP2C19) small molecule antagonists: luciferase reporter qHTS assay (AID 1671197); details: P450-Glo CYP2C19 enzyme, luciferin luminescence, 1 h; series mostly up to 115 µM; further: nearly all actives have a fitted effect of over 65% in size; further: potency means the concentration at half of the fitted maximal effect
Sequence of Cytochrome P450 2C19 (Homo sapiens) (P33261 whole entry, looked up): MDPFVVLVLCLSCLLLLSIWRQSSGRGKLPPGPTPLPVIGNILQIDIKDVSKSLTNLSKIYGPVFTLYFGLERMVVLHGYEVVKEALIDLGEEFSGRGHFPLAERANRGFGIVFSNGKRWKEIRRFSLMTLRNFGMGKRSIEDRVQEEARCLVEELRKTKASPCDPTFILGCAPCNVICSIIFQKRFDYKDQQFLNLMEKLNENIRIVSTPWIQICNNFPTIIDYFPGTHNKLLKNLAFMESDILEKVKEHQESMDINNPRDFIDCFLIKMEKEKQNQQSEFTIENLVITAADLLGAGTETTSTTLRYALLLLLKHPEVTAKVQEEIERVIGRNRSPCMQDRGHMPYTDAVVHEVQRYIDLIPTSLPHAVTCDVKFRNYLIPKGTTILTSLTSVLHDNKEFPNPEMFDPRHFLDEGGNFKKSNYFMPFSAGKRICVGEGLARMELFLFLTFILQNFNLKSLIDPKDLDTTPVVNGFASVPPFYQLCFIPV
Procedure, shortened: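 Quantitative high-throughput screen of the Tox21 library using CYP2C19 with proluciferin substrate. Reaction: NADPH regeneration, 37C, 1 h, after 10 min compound preincubation at room temperature. Readout: luminescence.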

[3] = target: Cytochrome P450 2C9 (Homo sapiens) (UniProt P11712); assay: Cytochrome P450 Family 2 Subfamily C Member 9 (CYP2C9) small molecule antagonists: luciferase reporter qHTS assay (AID 1671198); details: P450-Glo CYP2C9 enzyme assay, luciferin luminescence; series mostly up to 115 µM; further: nearly all actives have a fitted effect of over 50% in size; further: potency means the concentration at half of the fitted maximal effect
Sequence of Cytochrome P450 2C9 (Homo sapiens) (P11712 whole entry, looked up): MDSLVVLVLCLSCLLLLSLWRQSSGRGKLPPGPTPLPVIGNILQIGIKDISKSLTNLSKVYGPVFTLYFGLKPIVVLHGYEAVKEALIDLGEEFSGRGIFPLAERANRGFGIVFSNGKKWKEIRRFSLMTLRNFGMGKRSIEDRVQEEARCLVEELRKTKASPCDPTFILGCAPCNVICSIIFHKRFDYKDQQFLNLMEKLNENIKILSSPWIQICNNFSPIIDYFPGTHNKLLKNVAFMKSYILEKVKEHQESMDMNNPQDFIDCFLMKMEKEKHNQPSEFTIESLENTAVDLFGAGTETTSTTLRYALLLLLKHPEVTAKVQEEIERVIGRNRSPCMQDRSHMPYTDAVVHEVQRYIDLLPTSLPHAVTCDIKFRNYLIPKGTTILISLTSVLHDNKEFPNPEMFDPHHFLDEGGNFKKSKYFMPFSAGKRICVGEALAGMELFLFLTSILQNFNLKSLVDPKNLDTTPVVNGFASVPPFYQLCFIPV
Procedure, shortened: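 CYP2C9 activity was measured with a P450-Glo proluciferin substrate. Enzyme–substrate mix was held with compound for 10 min at room temperature, then NADPH regeneration solution was added for 1 h at 37C. Luciferin product was read as luminescence.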

[4] = target: Cytochrome P450 1A2 (Homo sapiens) (UniProt P05177); assay: Cytochrome P450 Family 1 Subfamily A Member 2 (CYP1A2) small molecule antagonists: luciferase reporter qHTS assay (AID 1671199); details: P450-Glo CYP1A2 enzyme, luciferin luminescence, 1 h; series mostly up to 115 µM; further: nearly all actives have a fitted effect of over 50% in size; further: potency means the concentration at half of the fitted maximal effect
Sequence of Cytochrome P450 1A2 (Homo sapiens) (P05177 whole entry, looked up): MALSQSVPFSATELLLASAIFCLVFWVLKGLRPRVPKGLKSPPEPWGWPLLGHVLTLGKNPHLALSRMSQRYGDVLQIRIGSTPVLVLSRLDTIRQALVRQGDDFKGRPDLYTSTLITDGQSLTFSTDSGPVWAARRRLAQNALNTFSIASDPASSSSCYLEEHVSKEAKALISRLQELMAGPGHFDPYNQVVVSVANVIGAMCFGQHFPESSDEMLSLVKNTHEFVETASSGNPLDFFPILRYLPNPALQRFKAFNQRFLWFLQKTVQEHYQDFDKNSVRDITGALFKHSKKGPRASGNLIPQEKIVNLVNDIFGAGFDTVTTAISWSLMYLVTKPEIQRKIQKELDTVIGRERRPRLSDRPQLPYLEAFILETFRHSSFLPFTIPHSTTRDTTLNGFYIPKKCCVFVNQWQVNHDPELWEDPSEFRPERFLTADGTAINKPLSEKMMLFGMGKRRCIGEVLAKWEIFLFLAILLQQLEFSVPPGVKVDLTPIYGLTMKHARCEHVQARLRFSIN
Procedure, shortened: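 P450-Glo CYP1A2 enzyme–proluciferin substrate mix with compound 10 min at room temperature, then NADPH regeneration 1 h at room temperature. Luciferin detection reagent added, luminescence read after 20 min; furafylline positive control.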

[5] = target: Voltage-gated inwardly rectifying potassium channel KCNH2 (Homo sapiens) (UniProt Q12809); assay: Human Ether-a-go-go-Related Gene (hERG) channel small molecule antagonists: fluorescence cell-based qHTS assay (AID 1671200); details: hERG-U2OS cells, FluxOR thallium flux fluorescence; series mostly up to 76.8 µM;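 further: hERG-expressing U2OS cells given a thallium stimulus after FluxOR II dye loading; nearly all actives have a fitted effect of over 50% in size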
Sequence of Voltage-gated inwardly rectifying potassium channel KCNH2 (Homo sapiens) (Q12809 whole entry, looked up): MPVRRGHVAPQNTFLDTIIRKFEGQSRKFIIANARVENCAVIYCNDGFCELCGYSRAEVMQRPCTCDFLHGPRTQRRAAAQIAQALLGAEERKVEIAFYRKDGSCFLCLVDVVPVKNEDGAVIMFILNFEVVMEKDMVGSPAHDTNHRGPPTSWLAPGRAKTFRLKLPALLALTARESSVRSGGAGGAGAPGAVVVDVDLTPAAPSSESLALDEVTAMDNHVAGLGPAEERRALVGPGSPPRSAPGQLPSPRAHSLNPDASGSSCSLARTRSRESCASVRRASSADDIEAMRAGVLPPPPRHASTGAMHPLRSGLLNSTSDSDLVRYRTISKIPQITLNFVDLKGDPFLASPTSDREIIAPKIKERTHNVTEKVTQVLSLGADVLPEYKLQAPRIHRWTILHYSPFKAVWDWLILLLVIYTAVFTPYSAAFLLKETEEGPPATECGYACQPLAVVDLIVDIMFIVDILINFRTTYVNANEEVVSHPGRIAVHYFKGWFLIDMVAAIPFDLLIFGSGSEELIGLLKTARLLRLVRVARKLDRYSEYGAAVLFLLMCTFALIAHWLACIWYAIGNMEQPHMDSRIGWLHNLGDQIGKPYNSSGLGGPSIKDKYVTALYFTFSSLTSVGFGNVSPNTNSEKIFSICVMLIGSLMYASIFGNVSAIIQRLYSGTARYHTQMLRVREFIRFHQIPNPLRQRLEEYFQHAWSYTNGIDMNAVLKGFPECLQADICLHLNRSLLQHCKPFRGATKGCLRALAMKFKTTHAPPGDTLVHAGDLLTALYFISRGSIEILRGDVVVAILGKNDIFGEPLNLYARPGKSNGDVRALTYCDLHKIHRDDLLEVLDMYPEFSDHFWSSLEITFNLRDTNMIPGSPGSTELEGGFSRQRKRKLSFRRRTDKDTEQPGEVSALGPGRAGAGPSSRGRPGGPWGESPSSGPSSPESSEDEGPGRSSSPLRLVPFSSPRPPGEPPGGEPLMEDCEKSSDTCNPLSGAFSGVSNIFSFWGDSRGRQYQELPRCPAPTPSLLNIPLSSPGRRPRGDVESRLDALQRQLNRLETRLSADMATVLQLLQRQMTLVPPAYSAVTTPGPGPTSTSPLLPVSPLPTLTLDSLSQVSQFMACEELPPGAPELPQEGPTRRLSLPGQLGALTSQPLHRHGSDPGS
Procedure, shortened: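 Read-out: thallium influx as a surrogate for potassium, tracked as fluorescence (480 nm ex/540 nm em) every second for 2 min after Stimulus Buffer addition in dye-loaded hERG-U2OS cells.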

[6] = target: Cytochrome P450 3A4 (Homo sapiens) (UniProt P08684); assay: Cytochrome P450 Family 3 Subfamily A Member 4 (CYP3A4) small molecule antagonists: luciferase reporter qHTS assay (AID 1671201); details: P450-Glo CYP3A4 enzyme, luciferin luminescence, 1 h; series mostly up to 115 µM; further: nearly all actives have a fitted effect of over 50% in size; further: potency means the concentration at half of the fitted maximal effect
Sequence of Cytochrome P450 3A4 (Homo sapiens) (P08684 whole entry, looked up): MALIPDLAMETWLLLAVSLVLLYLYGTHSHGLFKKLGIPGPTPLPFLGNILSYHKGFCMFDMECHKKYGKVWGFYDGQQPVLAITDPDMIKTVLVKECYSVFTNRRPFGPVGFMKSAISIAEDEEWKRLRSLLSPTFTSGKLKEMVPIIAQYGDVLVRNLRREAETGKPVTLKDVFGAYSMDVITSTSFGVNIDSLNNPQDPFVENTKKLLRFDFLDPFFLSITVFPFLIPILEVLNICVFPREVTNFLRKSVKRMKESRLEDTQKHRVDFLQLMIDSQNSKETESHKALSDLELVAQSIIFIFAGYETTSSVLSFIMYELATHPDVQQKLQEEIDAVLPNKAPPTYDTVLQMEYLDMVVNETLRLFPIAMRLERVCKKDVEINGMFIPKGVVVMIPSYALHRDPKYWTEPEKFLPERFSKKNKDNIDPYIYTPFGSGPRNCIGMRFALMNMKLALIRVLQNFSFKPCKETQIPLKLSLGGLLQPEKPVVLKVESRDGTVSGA
Procedure, shortened: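 Luminescent readout (RLU) proportional to CYP3A4 activity, from luciferin generated off a proluciferin substrate. Enzyme–substrate mix plus compound 10 min at room temp, NADPH regeneration 1 h, detection reagent 20 min.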

Row | SMILES | Potency [1] | Potency [2] | Potency [3] | Potency [4] | Potency [5] | Potency [6] | activity change, negative = inhibition [5]
1 | CN[C@H]1CC[C@@H](c2ccc(Cl)c(Cl)c2)c2ccccc21 | 1.55 µM (active) | 3.89 µM (active) | 30.9 µM (active) | 17.4 µM (active) |  |  | 
2 | CCCCCCCC(=O)OCC(COC(=O)CCCCCCC)OC(=O)CCCCCCC | inactive | inactive | inactive | inactive | inactive | inactive | 
3 | CCCCOC(=O)c1ccc(O)cc1 | inactive | 28.6 µM (active) and 35.6 µM (active) and 15.5 µM (active) | 32.1 µM (active) and 28.3 µM (active) and 17.4 µM (active) | 4.54 µM (active) and 6.33 µM (active) and 4.36 µM (active) | inactive | inactive | 
4 | NC1CCCCC1 | inactive | 35.8 µM (active) and inactive | inactive | 40.2 µM (active) and inactive | inactive | inactive | 
5 | CN(C)C(=O)Nc1ccc(Cl)c(Cl)c1 | 31.6 µM (active) and inactive | 39.8 µM (active) and 71 µM (active) and inactive | inactive | 794 nM (active) and 1.42 µM (active) and 645 nM (active) | inactive | inactive | 
6 | CN(N=O)C(=O)N[C@@H]1[C@@H](O)[C@H](O)[C@@H](CO)O[C@@H]1O | inactive | inactive | inactive | inactive |  | inactive | 
7 | Nc1ccc2c(c1)CN1C(=O)c3ccccc3C1=N2 | 6.01 µM (active) | 3.01 µM (active) | 3.79 µM (active) | 0.499 µM (active) |  |  | 0.308% [at 15.8 µM] (inactive)
8 | CCCCCCc1ccc(O)cc1O | 31.8 µM (active) and 31.7 µM (active) and 15.5 µM (active) | 5.04 µM (active) and 5.64 µM (active) and 3.89 µM (active) | 7.12 µM (active) and 6.33 µM (active) and 5.49 µM (active) | 71.2 µM (active) and 71 µM (active) and inactive |  |  | 
9 | O=CC(=O)c1ccccc1 | 12.6 µM (active) | 35.6 µM (active) | inactive | 35.6 µM (active) | inactive | inactive | 
10 | CCCc1cc(=O)[nH]c(=S)[nH]1 | inactive | inactive | inactive | inactive | inactive | inactive | 
11 | C[C@](N)(Cc1ccc(O)c(O)c1)C(=O)O | inactive | inactive | inactive | inactive | inactive | inactive | 
12 | Cc1ncc([N+](=O)[O-])n1C | inactive | inactive | inactive | inactive | inactive | inactive | 
13 | O=C(Nc1ncc([N+](=O)[O-])s1)c1cccs1 | 12.3 µM (active) | 8.71 µM (active) | 5.49 µM (active) | 1.82 µM (active) |  |  | 
14 | F[B-](F)(F)F | inactive | 73.9 µM (active) and inactive and 79.6 µM (active) | inactive | inactive and 40.5 µM (active) | inactive | inactive and 40.5 µM (active) | 
15 | CN(C)CCOC(C)(c1ccccc1)c1ccccn1 (stereo not drawn) | 17.9 µM (active) and 20 µM (active) and 13.8 µM (active) | 40 µM (active) and inactive | inactive | inactive |  | inactive | 
16 | Nc1c2c(nc3ccccc13)CCCC2 | 3.56 µM (active) and 11.2 µM (active) and 11 µM (active) | 39.9 µM (active) and inactive | inactive | 5.03 µM (active) and 7.1 µM (active) and 7.23 µM (active) |  | inactive | 
17 | O=C1c2c(O)cccc2Cc2cccc(O)c21 | inactive | inactive | inactive | inactive | inactive | inactive | 
18 | CC(=O)Nc1c(I)c(NC(C)=O)c(I)c(C(=O)O)c1I | inactive | inactive and 79.6 µM (active) | inactive | inactive | inactive | inactive | 
